Data published in PubChem BioAssay AID1159537 (DiRusso Lab, Biochemistry Department, University of Nebraska, 2015).
Out of some 44,000 compounds screened, about 370 (0.84%) were called active. How the calls were made is not given here. What follows is part of a selection rich in actives, with near analogues and random picks from the rest.

Test: inducers of TAG accumulation in Chlamydomonas, primary screen, qHTS, Chlamydomonas reinhardtii (AID 1159537);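 further: hits raise Nile Red signal meaning more stored TAG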
Settings: Nile Red fluorescence, 72 h, screened at 10 µM (by protocol)
For `COc1cc(/C=C(\C#N)c2nc3ccc(C)cc3[nH]2)c(Br)cc1O`, the outcome was “inactive”. For `NC(=O)c1c(NC(=O)COc2ccc([N+](=O)[O-])cc2)sc2c1CCCC2`, the outcome was “inactive”. In the case of `Cn1c(SCC(=O)Nc2ccccc2)nc2ccccc21`, the outcome is reported as “inactive”. For `O=C(c1ccc(CN2CCOCC2)cc1)N(Cc1ccccc1)Cc1ccccc1`, the outcome was “active”. For `CC(=O)NC1=C(N2CCN(Cc3ccccc3)CC2)C(=O)c2ccccc2C1=O`, the outcome was “active”. In the case of `COc1ccc(CNC(=O)C(c2ccccc2)c2ccccc2)cc1`, the outcome is reported as “inactive”. In the case of `O=C(c1cccc([N+](=O)[O-])c1)c1ccc2c(c1)C(=O)N(c1nccs1)C2=O`, the outcome is reported as “inactive”. In the case of `O=C1CC(N2CCCCCC2)C(=O)N1c1ccccc1` (centres undefined), the outcome is reported as “inactive”. For `O=C(/C=C/c1ccc(-c2ccccc2Cl)o1)c1ccco1`, the outcome was “inactive”. With `O=C(O)c1sc2ccccc2c1Cl` the outcome was “inactive”. In the case of `CCc1ccc(N2CC(C(=O)NC(C)CC)CC2=O)cc1` (centres undefined), the outcome is reported as “inactive”. With `O=C(Nc1cccc(Cl)c1)Nc1ccccn1` the outcome was “inactive”. With `Cc1cc(OCCN2CCOCC2)nc(NCc2ccccc2)n1` the outcome was “inactive”. In the case of `O=[N+]([O-])c1ccc(S(=O)(=O)Nc2cc(Cl)ccc2O)cc1`, the outcome is reported as “inactive”. With `CCOc1ccc(NC(=O)Nc2nnc(Cc3ccc(OC)cc3)s2)cc1` the outcome was “inactive”. For `Cc1ccc(OCCOCCN2CCN(C)CC2)c(Br)c1`, the outcome was “inactive”. In the case of `Cc1ccc(C(=O)c2ccc(N3CCN(C)CC3)c([N+](=O)[O-])c2)cc1`, the outcome is reported as “active”. In the case of `O=C(CCCc1ccccc1)Nc1cccc(Cl)c1`, the outcome is reported as “inactive”. For `Cc1cc(=O)[nH]c(SCc2ccc(Cl)cc2)n1`, the outcome was “inactive”. For `O=C(NCC1CCNCC1)C(=O)NC1CCCCC1`, the outcome was “inactive”. In the case of `O=C(Nc1cccc(Cl)c1Cl)c1ccc(CN2CCOCC2)cc1`, the outcome is reported as “inactive”. In the case of `O=C(COc1ccc(Br)cc1Cl)NCCO`, the outcome is reported as “inactive”. For `O=C(NCCc1ccc(F)cc1)C1CC(=O)N(c2ccccc2)C1` (centres undefined), the outcome was “inactive”. For `Clc1ccc(OCc2nc(-c3cccnc3)no2)c(Cl)c1`, the outcome was “inactive”. In the case of `O=C(Nc1ccccc1)N1CCN(Cc2ccccc2)CC1`, the outcome is reported as “inactive”. For `COc1ccccc1OCCNc1cc(N2CCOCC2)ccc1[N+](=O)[O-]`, the outcome was “inactive”. For `Cc1ccc(C(=O)Nc2cccc(O)c2)cc1S(=O)(=O)N1CCC(C)CC1`, the outcome was “inactive”. With `COc1c(S(=O)(=O)NCc2ccncc2)ccc(Cl)c1Cl` the outcome was “inactive”. With `OCCN1CCN(C2CCN(Cc3ccc(Cl)cc3)CC2)CC1` the outcome was “inactive”. With `COc1ccc(CSc2nnc(-c3ccc(Cl)cc3Cl)o2)cc1[N+](=O)[O-]` the outcome was “inactive”. In the case of `O=C(Nc1ccc([N+](=O)[O-])cc1Br)c1ccncc1`, the outcome is reported as “inactive”. With `COc1ccc(/C=C(/NC(=O)c2ccco2)C(=O)Nc2ccc([N+](=O)[O-])cc2)cc1` the outcome was “inactive”. With `Cc1ccc(-c2nc(-c3cccnc3)no2)cc1Cl` the outcome was “inactive”. In the case of `CC(=O)c1ccc(-c2ccc(C=O)o2)cc1`, the outcome is reported as “inactive”. With `NC(N)=NS(=O)(=O)c1ccc(NC(=O)c2ccc([N+](=O)[O-])cc2)cc1` the outcome was “inactive”. In the case of `COC(=O)NC(c1ccc(Br)cc1)C(Cl)(Cl)Cl` (centres undefined), the outcome is reported as “inactive”. With `CC(=O)c1ccc(NC(=O)COc2ccc(Br)c(C)c2)cc1` the outcome was “inactive”. For `CC1CCCN(CCCCOc2ccccc2F)C1` (centres undefined), the outcome was “inactive”. For `CCc1ccc(OCC(=O)Nc2ccc(F)cc2)cc1`, the outcome was “inactive”. In the case of `O=C(COc1cccc([N+](=O)[O-])c1)Nc1ccc(-c2nnc(-c3ccco3)o2)cc1`, the outcome is reported as “inactive”. In the case of `O=C1CCC(=O)N1c1ccc(S(=O)(=O)c2ccc(N3C(=O)CCC3=O)cc2)cc1`, the outcome is reported as “inactive”. With `CC(C(=O)NCc1ccncc1)N(c1ccccc1)S(C)(=O)=O` (centres undefined) the outcome was “inactive”. For `CC(=O)c1cc2c(cc1NC(=O)c1ccccc1Cl)OCCO2`, the outcome was “inactive”. With `COc1ccccc1CN(C)C1CCN(C)CC1` the outcome was “inactive”. With `CCOc1ccc(C(=O)NCCc2ccc(F)cc2)cc1` the outcome was “inactive”. With `C=CCn1c(=O)c(C2=NS(=O)(=O)c3ccccc3N2)c(O)c2ccccc21` the outcome was “inactive”. For `Cc1ccc(NS(=O)(=O)c2ccc(C(C)(C)C)cc2)cn1`, the outcome was “inactive”. In the case of `CC(=O)Nc1ccc(CN2CCOCC2)cc1`, the outcome is reported as “inactive”. With `CCC1CCC(N2CCN(CC)CC2)CC1` (centres undefined) the outcome was “active”. In the case of `COc1ccc(C(=O)NCCCN2CCOCC2)cc1Br`, the outcome is reported as “inactive”. For `N#CC1=C(SCc2ccccc2)NC(=O)CC1c1ccc(Br)cc1` (centres undefined), the outcome was “inactive”. For `CCCC1CCc2c(sc(NC(=O)C3C4C=CC(C4)C3C(=O)O)c2C(N)=O)C1` (centres undefined), the outcome was “inactive”. In the case of `NC(=O)CN(Cc1ccccc1Cl)S(=O)(=O)c1ccc(Cl)cc1`, the outcome is reported as “inactive”. For `NC(=O)CCSc1ccc(Cl)cc1`, the outcome was “inactive”. For `CCOc1ccc(-c2cc(C(=O)NCc3ccccn3)c3ccccc3n2)cc1`, the outcome was “inactive”. With `O=C(COc1ccc([N+](=O)[O-])cc1)Nc1ccc(Cl)cc1` the outcome was “inactive”. In the case of `O=C(c1ccc(C#CC2(O)CCCCC2)cc1)N1CCN(c2ccccc2Cl)CC1`, the outcome is reported as “inactive”. With `CN1CCN(C(=O)c2sc3cc(Cl)ccc3c2Cl)CC1` the outcome was “active”. For `CCOc1ccccc1C(=O)Nc1ccc([N+](=O)[O-])cc1OC`, the outcome was “inactive”. For `NNc1ncnc2sc3c(c12)CCCC3`, the outcome was “inactive”. In the case of `COc1cc(C(=O)Nc2sc3c(c2C(N)=O)CCC3)cc(OC)c1OC`, the outcome is reported as “inactive”. For `CCCCOc1ccc(N2C(=O)CC(N3CCN(c4ncccn4)CC3)C2=O)cc1` (centres undefined), the outcome was “inactive”. For `CCOc1ccccc1NC1=NS(=O)(=O)c2ccccc21`, the outcome was “inactive”. With `COc1ccccc1CNC1CCC(C)C1` (centres undefined) the outcome was “inactive”. For `O=C1CC(N2CCN(c3ccc([N+](=O)[O-])cc3)CC2)C(=O)N1c1cccc(Cl)c1` (centres undefined), the outcome was “inactive”. For `COc1ccccc1N(CC(=O)NC12CC3CC(CC(C3)C1)C2)S(=O)(=O)c1ccccc1`, the outcome was “inactive”. With `Cc1ccc(C(=O)N2CCN(c3ccccc3)CC2)cc1` the outcome was “inactive”. In the case of `CC(=O)c1ccc(NC(=O)c2ccc(CN(c3ccccc3)S(C)(=O)=O)cc2)cc1`, the outcome is reported as “inactive”. With `CCN(CC)CCCOc1ccc(C)cc1[N+](=O)[O-]` the outcome was “inactive”. For `Cc1ccc(C(=O)N(Cc2ccccc2)C(C)C)cc1[N+](=O)[O-]`, the outcome was “inactive”. With `COc1ccc(CC(=O)NC(c2ccccc2)c2ccccc2)cc1OC` the outcome was “inactive”. In the case of `O=C(NC12CC3CC(CC(C3)C1)C2)c1ccccc1C(=O)NC12CC3CC(CC(C3)C1)C2`, the outcome is reported as “inactive”. With `COc1cccc(OCCOc2ccc(C)cc2OC)c1` the outcome was “inactive”. For `CS(=O)(=O)N1CCN(c2ccc(C(=O)NC3C4CC5CC(C4)CC3C5)cc2[N+](=O)[O-])CC1` (centres undefined), the outcome was “inactive”. For `O=C1NCCCc2nc(N3CCOCC3)sc21`, the outcome was “inactive”. In the case of `O=C(COc1ccc(Cl)cc1)Nc1ccc(F)c(F)c1`, the outcome is reported as “inactive”. With `O=C(COc1ccc(F)cc1)NCc1ccco1` the outcome was “inactive”. In the case of `CCc1ccc(NC(=O)Nc2ccccc2)cc1`, the outcome is reported as “inactive”. In the case of `CCOc1ccc(N2C(=O)CC(SCC(=O)Nc3ccc(F)cc3)C2=O)cc1` (centres undefined), the outcome is reported as “inactive”. In the case of `O=C(COc1ccc([N+](=O)[O-])cc1)Nc1cccc(Br)c1`, the outcome is reported as “inactive”. For `O=C(Nc1ccccc1F)C1CC(=O)N(c2ccccc2F)C1` (centres undefined), the outcome was “inactive”. For `Cc1cc(Cl)ccc1NC(=O)c1cccnc1`, the outcome was “inactive”. With `Fc1ccccc1OCCN1CCCC1` the outcome was “inactive”. With `CCCCOc1ccc(N2C(=O)CC(N3CCN(c4ccccn4)CC3)C2=O)cc1` (centres undefined) the outcome was “inactive”. With `O=C1CC(N2CCN(c3ccccc3O)CC2)C(=O)N1c1ccc(Br)cc1` (centres undefined) the outcome was “inactive”. With `Cc1ccc(SCC(=O)Nc2ccc3c(c2)OCCO3)cc1` the outcome was “inactive”. For `CC1CCN(c2ccc(C(=O)O)cc2[N+](=O)[O-])CC1`, the outcome was “inactive”. For `O=C(O)c1ccc(C(=O)O)c(S(=O)(=O)c2cc(C(=O)O)ccc2C(=O)O)c1`, the outcome was “inactive”. With `Cc1ccc(C(C)C)cc1OCCN1CCCC1` the outcome was “inactive”. In the case of `O=C(COc1ccc(Br)cc1)N1CCN(c2ccccc2F)CC1`, the outcome is reported as “inactive”. With `CC(C)COc1ccc(C(=O)Nc2ccc([N+](=O)[O-])cc2Cl)cc1` the outcome was “inactive”. With `COc1ccc(N=C2NC(=O)CC(C(=O)Nc3ccc(Cl)cc3)S2)cc1` (centres undefined) the outcome was “inactive”. With `COc1ccc(N(CC(=O)Nc2ccc(C)cc2)S(C)(=O)=O)c(OC)c1` the outcome was “inactive”. In the case of `Cc1cc(OCCN2CCN(C)CC2)ccc1C(C)C`, the outcome is reported as “active”. For `CS(=O)(=O)N(CC(=O)N1CCCCCC1)c1cccc(Cl)c1Cl`, the outcome was “inactive”. With `Cc1ccc2c(Cl)c(C(=O)Nc3cc(S(N)(=O)=O)ccc3C)sc2c1` the outcome was “inactive”. With `CN(C)CCCn1cnc2ccccc21` the outcome was “inactive”. With `COc1cccc(CN2CCN(C/C=C/c3ccccc3)CC2)c1OC` the outcome was “inactive”. For `CCc1cccc(C)c1NC(=O)c1cc(OC)cc(OC)c1`, the outcome was “inactive”. For `Cc1cccc(NC(=O)c2ccc(Cl)c(Cl)c2)c1C`, the outcome was “inactive”. In the case of `Cc1ccc2oc(-c3ccc(C)c(N)c3)nc2c1`, the outcome is reported as “inactive”. For `CC(=O)N1CCN(Cc2c(Cl)cccc2Cl)CC1`, the outcome was “inactive”. For `Cc1cc(C)c(S(=O)(=O)NCCCN2CCOCC2)cc1Br`, the outcome was “active”. For `O=C(Nc1ccccc1C(=O)NCCN1CCOCC1)c1cccc(I)c1`, the outcome was “inactive”. With `COCCN1C(=O)C(O)=C(C(=O)c2ccc(C)o2)C1c1cccc(Cl)c1` (centres undefined) the outcome was “inactive”. With `CC(=O)c1nc2ccccc2n1Cc1ccccc1` the outcome was “inactive”. For `CCOC(=O)N1CCN(C2CCN(CC)CC2)CC1`, the outcome was “inactive”. For `O=C(CCN1CCCC1)Nc1ccc2c(c1)CCC2`, the outcome was “inactive”. For `CCOc1ccc2nc(SCC(=O)NC(C)=O)sc2c1`, the outcome was “inactive”. For `NC(=O)c1sc2cc([N+](=O)[O-])ccc2c1Cl`, the outcome was “inactive”. With `O=C(c1ccc([N+](=O)[O-])cc1)N1CCN(c2cccc(Cl)c2)CC1` the outcome was “inactive”. For `O=C(NCc1cccnc1)C(CCO)Sc1nc2sc3c(c2c(=O)[nH]1)CCCC3` (centres undefined), the outcome was “inactive”. For `COc1cc(C=O)ccc1OCCOc1ccc(C)cc1Br`, the outcome was “inactive”. In the case of `Cc1cccc(C)c1OCC(=O)Nc1ccc([N+](=O)[O-])cc1`, the outcome is reported as “inactive”. In the case of `CCOc1ccc(CN2CCCN(C)CC2)cc1`, the outcome is reported as “inactive”. For `Cc1ccc(N2CCN(C3CCCCCC3)CC2)cc1`, the outcome was “active”. In the case of `COc1cccc(NC(=O)Nc2nnc(-c3cccc(OC)c3)s2)c1`, the outcome is reported as “inactive”. With `CC(C)c1ccc(OCC(=O)N2CCCC2)cc1` the outcome was “inactive”. In the case of `COc1ccccc1N1CCN(S(=O)(=O)c2cccc3cccnc23)CC1`, the outcome is reported as “inactive”.
